Pf growth 96h: inhibits malaria parasite growth, 96 h; hit rate 6.9% among 320,000; AID 504834; Potency, µM (series often up to 28.7 µM), for the others: top-dose activity change, negative = inhibition, actives largely listed as inhibitors; P. falciparum luciferase reporter growth, 96 h; also: % is scaled to controls: 0 for no effect and ±100 for the full control effect
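Infected RBCs, 2% Hct / 0.05% parasitemia final; luciferase-reporter P. falciparum; cpd 96 h, 37 C, 5% CO2; luciferase detection reagent; luminescence.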
HCV inh: blocks hepatitis C virus; hit rate 3.4% among 340,000; Potency, µM (series often up to 41.8 µM), for inactives: at the top dose activity change, negative = inhibition, hits mostly inhibitors; Huh7.5.1 HCVcc-Cre infection, luciferase reporter, 44 h; AID 651820; also: % is scaled to controls: 0 for no effect and ±100 for the full control effect
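1,000 cells/well; 4 h culture; + compound; + HCVcc-Cre (~0.5 moi); 44 h; luciferase substrate, RT 15 min; read 15 sec.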
AMA1-RON2 inh: disrupts binding of P. falciparum AMA1 to RON2; AlphaScreen AMA1-biotinylated RON2 peptide binding; Potency, µM (series often up to 58.2 µM), without a hit: at the top dose activity change, negative = inhibition, usual class: inhibitors; hit rate 0.2% among 360,000; AID 720542;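 also: 0% = vehicle wells and -100% = peptide control; nearly all actives have a fitted effect of over 45% in size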
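AMA1 (3D7) with his tag at 25 nM final met compounds first, then biotinylated RON2 peptide at 25 nM; detection used donor plus acceptor beads, 10 µg/mL apiece, read by AlphaScreen after 30 min at room temperature.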
Pf growth 48h: inhibits P. falciparum growth in the first generation, 48 h. AID 504832. Potency, µM (series often up to 28.7 µM), without a hit: top-dose activity change, negative = inhibition, actives largely listed as inhibitors. P. falciparum luciferase growth in erythrocytes, 48 h. hit rate 5.9% among 310,000; also: % is scaled to controls: 0 for no effect and ±100 for the full control effect
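First compound was added to culture medium, then infected red cells at 0.1% parasitemia and 2% hematocrit (final). After incubation at 37 C under 5% CO2, luciferase detection reagent was dispensed and light output recorded.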
SARS PLP yeast: blocks SARS-CoV papain-like protease in a yeast assay; S. cerevisiae expressing SARS-CoV PLpro, growth rescue; Potency, µM (titrated, usually from 32.9 µM), inactives show at the highest dose activity, positive = growth rescue, most hits filed as activators; hit rate 0.19% among 330,000; AID 485353; calls by dose curve; also: 0% is about no effect; nearly all actives have a fitted effect of over 55% in size
NS1 inh: influenza NS1 inhibition; Potency, µM (doses to about 46.1 µM), for inactives: top-dose activity, positive = more growth; hit rate 0.4% among 270,000; AID 2326; calls by dose curve; also: actives are rising curves; nearly all actives have a fitted effect of over 50% in size
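Compounds were scored for reversing the slow growth caused by influenza A NS1 in S. cerevisiae, measured by optical density at 600 nm. Assay medium contained 2% galactose at pH 6.0; NS1-free yeast of the same strain were the positive control.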
Starred values were filed as active, the others as inactive; ? = inconclusive; . = no result shown; [ ] = remark or other dose. Sampled rows, rich in hits. Any-hit rate of the full collection: about 12%. Unless noted, calls follow the shape of the dose curve; as a rule, active = well fitted curve in the direction sought with a large enough effect; inconclusive = small, poorly fitted or top-dose-only effect, or another doubt; inactive = no such curve, though single readings can be large; an effect the other way counts as inactive or inconclusive. Potency is read from the fitted curve at half-maximal effect.

SMILES	Pf growth 96h	HCV inh	AMA1-RON2 inh	Pf growth 48h	SARS PLP yeast	NS1 inh
CCOc1ccccc1NS(=O)(=O)N(C)C	13µM*	23%	2%	.	-3%	0%
CCCCCCCCC(=O)c1c(OC)oc(C=O)cc1=O	.	.	0%	.	.	.
CC1CCCCC1NC(=O)COC(=O)c1c2c(nc3ccccc13)/C(=C/c1ccco1)CC2 (stereo unspecified)	15µM*	?	?	-45%	-4%	24%
CC(=O)OC(C)=O	?	2%	7%	46%	-2%	.
CCN1/C(=C/c2sc(-c3ccccc3C)c[n+]2C)Sc2ccccc21	-10%	3.5µM*	4%	?	-32%	.
C/C(N)=C(/C#N)C(=O)COC(=O)[C@@H](NC(=O)c1ccccc1Cl)C(C)C	0%	8%	8%	-4%	0%	.
CSc1ncccc1C(=O)Nc1nc2ccc(Oc3ccccc3)cc2s1	62%	?	-6%	46%	0%	?
COc1cc(-c2nnc(SCC(=O)/C(C#N)=C(\C)N)o2)cc(OC)c1OC	9.3µM*	?	-1%	?	-2%	-3%
CC(C)(C)NC(=O)CSc1nnc(C2CC2)n1-c1ccccc1	2%	-1%	-8%	8%	0%	.
C/C(=N\NC(=O)C1CCCN(S(=O)(=O)c2ccccc2)C1)c1ccccn1 (stereo unspecified)	49%	?	-11%	2.3µM*	1%	0%
CC1(C)CC1C(=O)Nc1ccc([N+](=O)[O-])cc1Br (stereo unspecified)	17%	?	7%	19%	7%	-15%
OC(CNCc1cccc(Br)c1)c1ccccc1 (stereo unspecified)	10µM*	10%	-5%	3.7µM*	1%	-2%
CCC(C)C(=O)Nc1nc(C)c(-c2csc(Nc3ccc(Cl)cc3)n2)s1 (stereo unspecified)	9.3µM*	-25%	35%	13µM*	2%	?
COc1ccc(C2c3[nH]c4ccccc4c3CCN2C(=O)c2cc3ncccn3n2)c(F)c1 (stereo unspecified)	48%	?	?	13µM*	-2%	2%
CCOC(=O)C1=C(CCc2ccccc2)NC(=O)NC1c1cccc([N+](=O)[O-])c1 (stereo unspecified)	56%	?	-3%	?	3%	-10%
Cc1ccc(C)n1-c1ccc(C#N)cn1	-7%	6%	-15%	49%	-1%	.
CC1(C)Oc2ccc(C(=O)N/N=C/c3ccc(O)cc3)cc2NC1=O	28%	5%	3%	26%	12%	1%
COc1ccc(-n2cc(CNC3CCN(C)CC3)c(-c3cccc(F)c3)n2)cc1	55%	11µM*	-9%	1.5µM*	0%	2%
COc1ccc(S(=O)(=O)Cc2ccc(C(=O)NC3CCCCCC3)o2)cc1	7.4µM*	?	6%	8%	-2%	-13%
C=CCn1c(C)cc(-c2csc(NC(=O)C3=COCCO3)n2)c1C	?	-11%	8%	5.2µM*	-2%	.
O=C(OCC(=O)c1ccc[nH]1)c1ccc(F)c(S(=O)(=O)N2CCOCC2)c1	.	15%	0%	.	1%	.
Cc1ccc(N(C)S(=O)(=O)c2cccc(C(=O)NCC(c3cccs3)N3CCOCC3)c2)cc1 (stereo unspecified)	?	?	-4%	12µM*	-7%	.
OC(CNCc1ccc(F)cc1)(c1ccccc1)c1ccc(F)cc1 (stereo unspecified)	1.7µM*	-10%	0%	2.6µM*	5%	4%
O=C(NCc1ccccc1)c1cc(C2CCCCN2C(=O)OCCF)on1 (stereo unspecified)	.	.	-4%	.	.	.
OCCOCCNc1ncnc2c1cnn2-c1ccccc1	63%	34%	-12%	1.3µM*	8%	6%
SMILES	Pf growth 96h	HCV inh	AMA1-RON2 inh	Pf growth 48h	SARS PLP yeast	NS1 inh
COc1cc2c(cc1OC)C(C)N(C(=O)c1cc3n(n1)C(C(F)(F)F)CC(c1ccco1)N3)CC2 (stereo unspecified)	.	?	?	6.6µM*	24%	-14%
Brc1ccc(C2=NC(Cc3ccccc3)CO2)cc1 (stereo unspecified)	116%	?	18%	140%	11%	-11%
COc1ccc(/C=C2/CCC(CN3CCOCC3)C2=O)cc1 (stereo unspecified)	.	5µM*	-4%	.	.	.
O=C(Nc1cccc(Cl)c1)c1ccc(=O)[nH]n1	42%	10%	19%	.	1%	3%
NNc1nc(Nc2ccccc2)nc(Nc2ccccc2)n1	349%	-15%	27%	8.3µM*	-4%	.
C=CCn1c(Cc2c(C)[nH]c3ccccc23)nnc1SCC(=O)NCc1ccc(F)cc1	0.26µM*	0%	-4%	8.3µM*	4%	-2%
Cc1noc(C)c1COc1ccccc1C(=O)N1CCN(S(=O)(=O)c2cccc(Cl)c2)CC1	-25%	-4%	9%	?	1%	.
COc1cccc(N2CCN(Cc3nc4scc(-c5ccccc5)c4c(=O)[nH]3)CC2)c1	?	13µM*	25%[2.32 µM]	-10%	9%	25%
O=C(Nc1cccc(C(=O)N2CCN(c3cccc(Cl)c3)CC2)c1)c1ccccc1	-40%[1.15 µM]	14µM*	-1%	-15%	-1%	.
O=S(=O)(Nc1ccc(-c2nc3ccccc3o2)cc1)c1ccccc1	0%	-7%	4%	.	-24%	-62%
CC(C)(C)c1ccc(C(=O)N/N=C/c2ccc(OCCCF)cc2)cc1	-26%	8%	0%	?	0%	3%
COc1cccc(C(=O)COC(=O)CCC(=O)c2ccccc2)c1	-13%	6%	0%	-11%	-3%	-12%
COc1cccc(Oc2ccc(C(F)(F)F)cc2NC(=O)C2=COCCO2)c1	7.4µM*	-27%	10%	?	-2%	5%
COc1cccc(-c2csc(N3CCN(CC(=O)NNC(=O)c4ccc(Cl)cc4)CC3)n2)c1	?	-28%	51%	16%	-4%	23%
Cc1cc2c(c(=O)n1Cc1cccnc1)C(c1ccccc1)C(C#N)=C(N)O2 (stereo unspecified)	3%	-6%	4%	?	0%	0%

Source: PubChem (National Center for Advancing Translational Sciences (NCATS))
